From article PMC7862700, “An all-to-all approach to the identification of sequence-specific readers for epigenetic DNA modifications on cytosine”

Tests used:
Test in all cases: DAPPL (digital affinity profiling via proximity ligation, sequencing); 10 mM Tris-HCl pH 7.5, 50 mM NaCl, 1 mM DTT, 4% glycerol, room temperature, 30 min; GST-TFs on glutathione beads, 16-mer random dsDNA library, 0.1% formaldehyde crosslink after washing; high values mean tight binding
FLI1 = biological target: T1, FLI1 (Homo sapiens, UniProt Q01543 1-452); details: protein: recombinant; tags: N-terminal GST; dsDNA, one strand shown
T1 sequence: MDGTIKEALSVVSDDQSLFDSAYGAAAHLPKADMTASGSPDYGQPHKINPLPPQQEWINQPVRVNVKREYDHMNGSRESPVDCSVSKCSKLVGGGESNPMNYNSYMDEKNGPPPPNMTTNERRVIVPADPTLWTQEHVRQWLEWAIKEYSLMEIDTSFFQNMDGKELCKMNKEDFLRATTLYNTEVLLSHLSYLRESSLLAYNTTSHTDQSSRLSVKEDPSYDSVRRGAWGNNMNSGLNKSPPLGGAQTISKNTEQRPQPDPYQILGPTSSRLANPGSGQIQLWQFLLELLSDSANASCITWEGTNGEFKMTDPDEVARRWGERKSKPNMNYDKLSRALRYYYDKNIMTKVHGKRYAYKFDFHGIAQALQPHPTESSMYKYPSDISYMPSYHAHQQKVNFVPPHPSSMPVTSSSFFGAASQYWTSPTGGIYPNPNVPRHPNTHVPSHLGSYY
Method in brief: (§1)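 Pools were built from human transcription factors expressed in yeast as GST fusions, captured on glutathione beads and DNA-barcoded, along with a tag-only sample. Incubation with 200 nmole of a 16-mer random double-stranded DNA library lasted 30 min at room temperature in Tris/NaCl/DTT/glycerol buffer, and was followed by washing, 0.1% formaldehyde crosslinking, proximity ligation, PCR amplification and Illumina NextSeq500 sequencing. Binding signal is the quotient of each hexamer's read frequency for a factor and its frequency for the tag-only sample.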

ELK1 = biological target: T2, ELK1 (Homo sapiens, UniProt P19419 1-428); details: protein: recombinant; tags: N-terminal GST; dsDNA, one strand shown
T2 sequence: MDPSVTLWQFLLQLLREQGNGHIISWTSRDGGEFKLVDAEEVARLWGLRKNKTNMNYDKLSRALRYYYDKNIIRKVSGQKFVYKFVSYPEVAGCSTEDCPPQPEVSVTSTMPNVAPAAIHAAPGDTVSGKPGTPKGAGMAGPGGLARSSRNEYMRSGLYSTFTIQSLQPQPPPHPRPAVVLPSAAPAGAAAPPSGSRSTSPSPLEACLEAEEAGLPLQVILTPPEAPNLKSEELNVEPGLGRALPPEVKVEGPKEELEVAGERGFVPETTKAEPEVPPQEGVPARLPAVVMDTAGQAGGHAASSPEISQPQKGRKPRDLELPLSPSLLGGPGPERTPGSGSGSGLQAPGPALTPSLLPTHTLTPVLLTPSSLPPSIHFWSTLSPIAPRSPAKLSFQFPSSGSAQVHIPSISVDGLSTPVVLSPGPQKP
Method in brief: as §1

GABPA = biological target: T3, GABPA (Homo sapiens, UniProt Q06546 1-454); details: protein: recombinant; tags: N-terminal GST; dsDNA, one strand shown
T3 sequence: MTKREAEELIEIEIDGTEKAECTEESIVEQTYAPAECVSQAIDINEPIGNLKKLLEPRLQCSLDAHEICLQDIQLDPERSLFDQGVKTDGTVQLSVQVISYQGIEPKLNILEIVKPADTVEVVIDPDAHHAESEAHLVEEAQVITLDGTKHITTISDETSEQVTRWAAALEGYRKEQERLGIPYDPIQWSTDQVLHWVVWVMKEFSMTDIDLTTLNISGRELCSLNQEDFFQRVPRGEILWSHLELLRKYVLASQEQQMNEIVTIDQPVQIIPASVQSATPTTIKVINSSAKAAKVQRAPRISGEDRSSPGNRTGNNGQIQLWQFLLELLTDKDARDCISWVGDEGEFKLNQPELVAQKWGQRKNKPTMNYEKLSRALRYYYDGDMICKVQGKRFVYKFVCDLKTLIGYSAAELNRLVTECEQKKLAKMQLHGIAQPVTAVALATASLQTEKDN
Method in brief: as §1

ERG = biological target: T4, ERG (Homo sapiens, UniProt P11308 1-479); details: protein: recombinant; tags: N-terminal GST; dsDNA, one strand shown
T4 sequence: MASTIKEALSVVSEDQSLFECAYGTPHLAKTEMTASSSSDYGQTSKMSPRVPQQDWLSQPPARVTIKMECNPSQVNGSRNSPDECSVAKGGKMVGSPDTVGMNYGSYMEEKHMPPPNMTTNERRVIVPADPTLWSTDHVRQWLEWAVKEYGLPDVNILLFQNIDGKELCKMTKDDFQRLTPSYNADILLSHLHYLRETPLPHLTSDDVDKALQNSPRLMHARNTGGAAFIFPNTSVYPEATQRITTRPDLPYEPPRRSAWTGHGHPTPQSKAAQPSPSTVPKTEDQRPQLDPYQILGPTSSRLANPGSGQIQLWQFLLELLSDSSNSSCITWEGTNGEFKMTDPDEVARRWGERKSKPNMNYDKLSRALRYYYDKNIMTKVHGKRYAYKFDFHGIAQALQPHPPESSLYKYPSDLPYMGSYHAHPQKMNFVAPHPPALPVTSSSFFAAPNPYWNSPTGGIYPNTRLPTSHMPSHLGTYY
Method in brief: as §1

ELF1 = ELF1 (Homo sapiens, UniProt P32519 1-619); details: protein: recombinant; tags: N-terminal GST; dsDNA, one strand shown
Sequence of ELF1 (P32519 whole entry): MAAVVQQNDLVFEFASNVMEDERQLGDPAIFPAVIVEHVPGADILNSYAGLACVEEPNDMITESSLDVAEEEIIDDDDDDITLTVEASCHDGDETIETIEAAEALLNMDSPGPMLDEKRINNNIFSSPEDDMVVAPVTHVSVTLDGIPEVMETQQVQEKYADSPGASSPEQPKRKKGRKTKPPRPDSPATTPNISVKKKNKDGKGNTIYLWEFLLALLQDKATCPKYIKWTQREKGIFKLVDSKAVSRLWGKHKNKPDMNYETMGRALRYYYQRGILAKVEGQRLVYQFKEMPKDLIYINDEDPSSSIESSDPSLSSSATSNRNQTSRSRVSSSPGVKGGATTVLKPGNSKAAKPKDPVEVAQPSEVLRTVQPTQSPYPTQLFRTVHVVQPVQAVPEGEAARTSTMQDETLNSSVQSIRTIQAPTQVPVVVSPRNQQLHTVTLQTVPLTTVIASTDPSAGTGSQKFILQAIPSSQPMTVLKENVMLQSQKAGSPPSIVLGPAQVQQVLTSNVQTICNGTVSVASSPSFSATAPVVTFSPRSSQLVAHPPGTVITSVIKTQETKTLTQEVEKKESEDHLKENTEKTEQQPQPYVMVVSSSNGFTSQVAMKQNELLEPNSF
Method in brief: as §1

EHF = biological target: T5, EHF (Homo sapiens, UniProt Q9NZC4 1-300); details: protein: recombinant; tags: N-terminal GST; dsDNA, one strand shown
T5 sequence: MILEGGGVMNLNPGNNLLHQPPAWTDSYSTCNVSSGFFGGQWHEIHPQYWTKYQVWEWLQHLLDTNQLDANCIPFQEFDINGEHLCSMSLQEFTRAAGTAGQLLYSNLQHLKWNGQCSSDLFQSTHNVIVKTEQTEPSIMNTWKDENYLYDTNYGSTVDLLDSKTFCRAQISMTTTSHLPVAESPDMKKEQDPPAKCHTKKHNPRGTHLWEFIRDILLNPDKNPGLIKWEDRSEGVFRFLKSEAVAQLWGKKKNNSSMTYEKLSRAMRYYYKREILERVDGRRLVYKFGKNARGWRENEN
Method in brief: as §1

SPI1 = SPI1 (Homo sapiens, UniProt P17947 1-270); details: protein: recombinant; tags: N-terminal GST; dsDNA, one strand shown
Method in brief: as §1

SPIB = SPIB (Homo sapiens, UniProt Q01892 1-262); details: protein: recombinant; tags: N-terminal GST; dsDNA, one strand shown
Sequence of SPIB (Q01892 whole entry): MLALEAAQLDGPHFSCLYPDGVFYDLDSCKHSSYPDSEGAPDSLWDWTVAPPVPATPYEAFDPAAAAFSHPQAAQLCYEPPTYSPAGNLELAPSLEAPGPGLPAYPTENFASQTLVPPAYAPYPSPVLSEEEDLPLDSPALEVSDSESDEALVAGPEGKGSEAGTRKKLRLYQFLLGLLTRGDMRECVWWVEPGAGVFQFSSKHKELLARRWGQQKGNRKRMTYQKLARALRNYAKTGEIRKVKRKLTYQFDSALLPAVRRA
Method in brief: as §1

ELK3 = biological target: T6, ELK3 (Homo sapiens, UniProt P41970 1-407); details: protein: recombinant; tags: N-terminal GST; dsDNA, one strand shown
T6 sequence: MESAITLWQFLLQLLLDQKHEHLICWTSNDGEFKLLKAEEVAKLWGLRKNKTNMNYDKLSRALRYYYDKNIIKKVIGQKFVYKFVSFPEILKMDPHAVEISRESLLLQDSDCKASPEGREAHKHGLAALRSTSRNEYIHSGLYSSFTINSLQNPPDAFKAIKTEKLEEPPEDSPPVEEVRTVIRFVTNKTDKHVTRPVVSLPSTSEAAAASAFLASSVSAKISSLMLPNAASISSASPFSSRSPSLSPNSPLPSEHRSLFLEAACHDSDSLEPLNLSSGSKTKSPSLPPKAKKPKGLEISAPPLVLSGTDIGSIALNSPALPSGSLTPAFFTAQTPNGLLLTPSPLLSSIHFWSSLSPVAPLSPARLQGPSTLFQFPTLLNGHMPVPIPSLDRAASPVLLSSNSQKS
Method in brief: as §1

FEV = biological target: T7, FEV (Homo sapiens, UniProt Q99581 1-238); details: protein: recombinant; tags: N-terminal GST; dsDNA, one strand shown
T7 sequence: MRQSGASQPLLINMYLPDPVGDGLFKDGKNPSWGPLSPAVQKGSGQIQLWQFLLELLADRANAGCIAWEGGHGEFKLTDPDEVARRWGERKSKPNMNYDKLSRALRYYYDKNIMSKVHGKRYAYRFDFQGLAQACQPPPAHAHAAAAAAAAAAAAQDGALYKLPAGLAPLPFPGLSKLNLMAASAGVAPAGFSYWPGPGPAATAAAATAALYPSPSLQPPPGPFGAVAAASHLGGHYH
Method in brief: as §1

ETV5 = ETV5 (Homo sapiens, UniProt P41161 1-510); details: protein: recombinant; tags: N-terminal GST; dsDNA, one strand shown
Sequence of ETV5 (P41161 whole entry): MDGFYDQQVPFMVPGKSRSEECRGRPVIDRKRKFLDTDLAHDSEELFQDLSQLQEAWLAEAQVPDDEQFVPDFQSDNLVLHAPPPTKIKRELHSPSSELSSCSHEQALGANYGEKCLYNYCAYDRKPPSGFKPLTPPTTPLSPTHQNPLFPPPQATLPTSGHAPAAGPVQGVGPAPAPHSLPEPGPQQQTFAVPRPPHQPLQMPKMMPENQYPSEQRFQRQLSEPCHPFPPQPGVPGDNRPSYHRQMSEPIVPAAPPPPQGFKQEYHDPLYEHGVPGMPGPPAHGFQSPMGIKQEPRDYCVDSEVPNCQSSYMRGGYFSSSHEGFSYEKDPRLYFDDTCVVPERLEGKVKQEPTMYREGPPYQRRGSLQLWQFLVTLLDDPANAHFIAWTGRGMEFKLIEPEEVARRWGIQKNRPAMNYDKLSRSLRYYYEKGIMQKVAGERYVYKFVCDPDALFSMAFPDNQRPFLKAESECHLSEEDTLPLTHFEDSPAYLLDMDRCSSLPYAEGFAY
Method in brief: as §1

HSF1 = HSF1 (Homo sapiens, UniProt Q00613 1-529); details: protein: recombinant; tags: N-terminal GST; chain copies: 3; dsDNA, one strand shown
Sequence of HSF1 (Q00613 whole entry): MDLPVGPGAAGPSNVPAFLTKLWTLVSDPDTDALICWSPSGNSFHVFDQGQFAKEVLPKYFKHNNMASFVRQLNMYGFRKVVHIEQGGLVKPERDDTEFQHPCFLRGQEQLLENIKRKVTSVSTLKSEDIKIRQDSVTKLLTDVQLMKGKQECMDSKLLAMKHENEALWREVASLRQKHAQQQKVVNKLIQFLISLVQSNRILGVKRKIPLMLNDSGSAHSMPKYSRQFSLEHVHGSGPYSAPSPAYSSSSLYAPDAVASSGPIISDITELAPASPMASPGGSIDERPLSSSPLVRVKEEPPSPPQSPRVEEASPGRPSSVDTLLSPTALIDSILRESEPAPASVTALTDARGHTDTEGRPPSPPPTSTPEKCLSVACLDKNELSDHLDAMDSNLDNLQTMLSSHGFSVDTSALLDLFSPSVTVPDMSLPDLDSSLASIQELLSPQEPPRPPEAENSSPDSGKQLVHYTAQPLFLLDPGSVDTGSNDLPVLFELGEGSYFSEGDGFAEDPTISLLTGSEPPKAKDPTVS
Method in brief: as §1

SPIC = biological target: T8, SPIC (Homo sapiens, UniProt Q8N5J4 1-248); details: protein: recombinant; tags: N-terminal GST; dsDNA, one strand shown
T8 sequence: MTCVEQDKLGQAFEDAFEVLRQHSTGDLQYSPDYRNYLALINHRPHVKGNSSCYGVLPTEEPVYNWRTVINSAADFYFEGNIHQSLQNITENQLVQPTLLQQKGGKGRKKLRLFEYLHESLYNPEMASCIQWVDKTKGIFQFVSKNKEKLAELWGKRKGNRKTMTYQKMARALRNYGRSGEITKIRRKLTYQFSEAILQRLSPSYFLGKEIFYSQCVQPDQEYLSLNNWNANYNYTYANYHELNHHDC
Method in brief: as §1

ELF4 = ELF4 (Homo sapiens, UniProt Q99607 1-663); details: protein: recombinant; tags: N-terminal GST; dsDNA, one strand shown
Sequence of ELF4 (Q99607 whole entry): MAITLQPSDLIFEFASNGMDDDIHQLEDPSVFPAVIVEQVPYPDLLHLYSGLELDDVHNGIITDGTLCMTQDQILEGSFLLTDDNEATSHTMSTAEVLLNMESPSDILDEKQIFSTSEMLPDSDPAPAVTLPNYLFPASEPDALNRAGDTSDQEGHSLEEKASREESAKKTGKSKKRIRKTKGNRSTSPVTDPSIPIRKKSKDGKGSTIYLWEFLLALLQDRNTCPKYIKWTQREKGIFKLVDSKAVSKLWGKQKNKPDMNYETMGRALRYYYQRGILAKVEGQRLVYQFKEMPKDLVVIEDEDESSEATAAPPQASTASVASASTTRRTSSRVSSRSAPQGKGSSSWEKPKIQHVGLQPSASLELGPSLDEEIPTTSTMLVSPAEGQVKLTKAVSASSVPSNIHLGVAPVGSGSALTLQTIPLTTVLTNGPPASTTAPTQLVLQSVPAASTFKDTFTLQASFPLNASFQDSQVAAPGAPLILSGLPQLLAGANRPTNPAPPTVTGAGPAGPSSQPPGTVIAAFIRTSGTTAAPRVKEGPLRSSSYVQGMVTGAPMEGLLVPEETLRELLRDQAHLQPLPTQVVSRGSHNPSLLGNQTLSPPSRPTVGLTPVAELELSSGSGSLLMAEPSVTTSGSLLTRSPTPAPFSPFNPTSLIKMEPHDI
Method in brief: as §1

ELK4 = biological target: T9, ELK4 (Homo sapiens, UniProt P28324-2 1-405); details: protein: recombinant; tags: N-terminal GST; dsDNA, one strand shown
T9 sequence: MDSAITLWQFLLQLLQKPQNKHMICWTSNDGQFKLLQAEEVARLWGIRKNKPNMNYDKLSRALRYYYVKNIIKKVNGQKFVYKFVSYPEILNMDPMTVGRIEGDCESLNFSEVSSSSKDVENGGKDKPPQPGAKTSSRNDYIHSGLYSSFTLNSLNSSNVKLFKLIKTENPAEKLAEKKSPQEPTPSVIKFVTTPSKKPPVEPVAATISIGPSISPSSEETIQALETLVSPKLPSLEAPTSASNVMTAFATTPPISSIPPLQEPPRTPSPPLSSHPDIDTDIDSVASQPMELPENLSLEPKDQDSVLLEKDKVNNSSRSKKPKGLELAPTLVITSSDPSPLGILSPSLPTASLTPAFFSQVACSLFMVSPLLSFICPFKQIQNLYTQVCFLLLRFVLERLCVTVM
Method in brief: as §1

ETV2 = biological target: T10, ETV2 (Homo sapiens, UniProt O00321 1-342); details: protein: recombinant; tags: N-terminal GST; dsDNA, one strand shown
T10 sequence: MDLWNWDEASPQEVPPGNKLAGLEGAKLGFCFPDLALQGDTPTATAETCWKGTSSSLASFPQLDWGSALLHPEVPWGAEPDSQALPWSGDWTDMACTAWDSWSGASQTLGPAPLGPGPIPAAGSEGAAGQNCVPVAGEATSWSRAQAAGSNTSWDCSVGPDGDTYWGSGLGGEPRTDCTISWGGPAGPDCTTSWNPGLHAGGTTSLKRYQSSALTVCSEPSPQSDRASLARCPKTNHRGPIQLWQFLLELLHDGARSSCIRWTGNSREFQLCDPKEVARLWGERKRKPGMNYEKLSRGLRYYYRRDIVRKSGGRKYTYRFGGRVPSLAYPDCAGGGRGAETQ
Method in brief: as §1

ELF3 = biological target: T11, ELF3 (Homo sapiens, UniProt P78545 1-371); details: protein: recombinant; tags: N-terminal GST; dsDNA, one strand shown
T11 sequence: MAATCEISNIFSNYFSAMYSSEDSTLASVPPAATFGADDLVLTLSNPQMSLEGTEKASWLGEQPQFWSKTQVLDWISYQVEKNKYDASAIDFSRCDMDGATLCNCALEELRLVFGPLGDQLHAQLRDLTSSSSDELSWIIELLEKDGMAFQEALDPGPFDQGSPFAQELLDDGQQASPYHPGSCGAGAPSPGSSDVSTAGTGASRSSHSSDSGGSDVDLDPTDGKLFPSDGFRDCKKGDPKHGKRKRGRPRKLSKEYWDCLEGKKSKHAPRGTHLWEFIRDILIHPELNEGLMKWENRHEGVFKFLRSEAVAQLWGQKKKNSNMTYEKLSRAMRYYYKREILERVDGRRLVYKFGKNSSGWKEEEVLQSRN
Method in brief: as §1

CRX = CRX (Homo sapiens, UniProt O43186 1-299); details: protein: recombinant; tags: N-terminal GST; dsDNA, one strand shown
Sequence of CRX (O43186 whole entry): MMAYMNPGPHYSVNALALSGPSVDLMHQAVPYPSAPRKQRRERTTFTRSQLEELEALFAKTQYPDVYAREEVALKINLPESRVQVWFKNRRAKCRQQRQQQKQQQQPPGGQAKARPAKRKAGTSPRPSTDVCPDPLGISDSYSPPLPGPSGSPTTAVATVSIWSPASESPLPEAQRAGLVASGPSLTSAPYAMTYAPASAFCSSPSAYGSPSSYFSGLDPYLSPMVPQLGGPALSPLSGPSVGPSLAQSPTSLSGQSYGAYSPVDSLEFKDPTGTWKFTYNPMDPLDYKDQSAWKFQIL
Method in brief: as §1

ETV1 = ETV1 (Homo sapiens, UniProt P50549 1-477); details: protein: recombinant; tags: N-terminal GST; dsDNA, one strand shown
Sequence of ETV1 (P50549 whole entry): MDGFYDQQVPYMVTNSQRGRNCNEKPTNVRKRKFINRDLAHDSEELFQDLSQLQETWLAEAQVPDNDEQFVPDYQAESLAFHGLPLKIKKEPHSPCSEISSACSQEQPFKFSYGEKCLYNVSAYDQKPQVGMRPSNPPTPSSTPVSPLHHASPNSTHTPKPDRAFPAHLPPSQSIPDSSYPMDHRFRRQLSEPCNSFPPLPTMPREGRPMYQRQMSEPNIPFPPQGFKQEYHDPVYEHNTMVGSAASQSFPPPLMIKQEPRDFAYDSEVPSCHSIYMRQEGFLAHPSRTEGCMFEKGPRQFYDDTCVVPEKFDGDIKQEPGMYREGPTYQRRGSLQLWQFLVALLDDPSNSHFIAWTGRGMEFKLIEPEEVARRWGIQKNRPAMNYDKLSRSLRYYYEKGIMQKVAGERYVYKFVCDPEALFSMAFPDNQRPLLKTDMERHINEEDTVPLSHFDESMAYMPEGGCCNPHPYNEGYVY
Method in brief: as §1

Sequence: CTGATC
- binding signal (FLI1): 1.16 fold enrichment (6-mer frequency, TF over GST control)
- binding signal (ELK1): 1.54 fold enrichment (6-mer frequency, TF over GST control)
- binding signal (GABPA): 1.4 fold enrichment (6-mer frequency, TF over GST control)
- binding signal (ERG): 1.42 fold enrichment (6-mer frequency, TF over GST control)
- binding signal (ELF1): 1.4 fold enrichment (6-mer frequency, TF over GST control)
- binding signal (EHF): 1.39 fold enrichment (6-mer frequency, TF over GST control)
- binding signal (SPI1): 1.27 fold enrichment (6-mer frequency, TF over GST control)
- binding signal (SPIB): 1.4 fold enrichment (6-mer frequency, TF over GST control)
- binding signal (ELK3): 1.4 fold enrichment (6-mer frequency, TF over GST control)
- binding signal (FEV): 1.31 fold enrichment (6-mer frequency, TF over GST control)
- binding signal (ETV5): 1.29 fold enrichment (6-mer frequency, TF over GST control)
- binding signal (HSF1): 1.53 fold enrichment (6-mer frequency, TF over GST control)
- binding signal (SPIC): 1.57 fold enrichment (6-mer frequency, TF over GST control)
- binding signal (ELF4): 1.41 fold enrichment (6-mer frequency, TF over GST control)
- binding signal (ELK4): 1.39 fold enrichment (6-mer frequency, TF over GST control)
- binding signal (ETV2): 1.13 fold enrichment (6-mer frequency, TF over GST control)
- binding signal (ELF3): 1.25 fold enrichment (6-mer frequency, TF over GST control)
- binding signal (CRX): 1.95 fold enrichment (6-mer frequency, TF over GST control)
- binding signal (ETV1): 1.43 fold enrichment (6-mer frequency, TF over GST control)
